From PubChem BioAssay (EPA / NIEHS)
Active and inactive are the calls of the source. Rule for the calls: active = hit-call score of the fitted dose curve at least 0.9, where 1 is the maximum; inactive = score below 0.9.

The molecules below were run on CD69, CD69 (gene 969) (assay: BSK_SAg_CD69: BioMAP Diversity Plus: SAg Assay for CD69 Biomarker Activity (AID 2283089)). Conditions: primary human HUVEC with PBMC; actives raise or lower the signal.
Description: BSK_SAg is a cell-based, multiplexed-readout assay that uses umbilical vein endothelium and peripheral blood mononuclear cells, a human vascular primary cell co-culture, with measurements taken at 24 hours after chemical dosing in a 96-well plate.BSK_SAg_CD69 is one of 10 assay component(s) measured or calculated from the BSK_SAg assay. It is designed to make measurements of enzyme-linked immunosorbent assay, a form of binding reporter, as detected with fluorescence intensity signals by Enzyme-linked immunosorbent assay technology.Data from the assay component BSK_SAg_CD69 was analyzed into 1 assay endpoint. This assay endpoint, BSK_SAg_CD69, was analyzed with bidirectional fitting relative to DMSO as the negative control and baseline of activity. Using a type of binding reporter, gain or loss-of-signal activity can be used to understand changes in the signaling as they relate to the gene CD69. Furthermore, this assay endpoint can be referred to as a primary readout, because this assay has produced multiple assay endpoints where this one serves a signaling function. To generalize the intended target to other relatable targets, this assay endpoint is annotated to the cytokine intended target family, where the subfamily is inflammatory factor.
The levels of cell surface (or secreted, indicated by the prefix "s") biomarker endpoints were measured by ELISA. Overt cytotoxicity to cells in confluent adherent cultures (all systems other than the BT system) was assessed by measuring total protein levels using sulforhodamine B (SRB) staining in parallel cultures at the time of biomarker measurements, indicated as SRB endpoints. For proliferation assays for adherent cell types, individual cell types are cultured at sub-confluence and relative cell numbers quantified by SRB staining at time points optimized for each system (48 h: 3C and CASM3C systems; 72 h: BT and HDF3CGF systems; 96 h: SAg system). SRB was performed by staining cells with 0.1% SRB after fixation with 10% TCA and reading wells at 560 nm.Viability and proliferation of PBMC (T cells) was quantified by Alamar Blue reduction for the SAg and BT systems. For PBMC viability (referred to as PBMC Cytotoxicity within the assay endpoint names), cells were plated (75,000/well in a 96-well plate) and then chemical samples added for 1 h before addition of activators, SEB and TSST-1 (20 ng/mL final concentration each). Cells were incubated for 90 h. Then, Alamar Blue (20 uL/well) (Invitrogen, Cat DAL1100) was added for 6 h, and the plates were read with a fluorescence microplate reader at 546/580 nm (excitation/emission). For PBMC proliferation, cells were plated and activated as above but incubated for only 16 h prior to addition of Alamar Blue. Plates were read after 6 h.

outcome, inactive:
c1ccc(Oc2ccccc2)cc1
C1=CC2C3C=CC(C3)C2C1 (stereo not given)
CCCCCC(C=O)=Cc1ccccc1
COc1cc(Cl)c(OC)cc1N
CC1(C)C2=CCCC(C)(C)[C@]23CC[C@H]1C3
CCOC(=O)C(C#N)=C(c1ccccc1)c1ccccc1
CC1(C)CCC[C@]2(C)[C@H]3CCO[C@]3(C)CC[C@@H]12
CC(=O)c1c(C)c([N+](=O)[O-])c(C(C)(C)C)c([N+](=O)[O-])c1C
Cc1cc(CCC(=O)OCCOCCOCCOC(=O)CCc2cc(C)c(O)c(C(C)(C)C)c2)cc(C(C)(C)C)c1O
CCCCCCC(CO)CCCC (stereo not given)
c1ccc2cc(Nc3ccc(Nc4ccc5ccccc5c4)cc3)ccc2c1
CSCCC=O
C=C(C)[C@H]1CC=C(C)C(=O)C1
CC(C)(N=C=O)c1cccc(C(C)(C)N=C=O)c1
CC=Cc1ccc(OCC)c(O)c1
C[C@@H]1CCN(C(=O)[C@H](CCCN=C(N)N)NS(=O)(=O)c2cccc3c2NC[C@H](C)C3)[C@@H](C(=O)O)C1
O=CN1CCOCC1
CS(=O)(=O)c1ccc(C2=C(c3ccccc3)C(=O)OC2)cc1
C=C(C)C(=O)OCCOCCOCCOC(=O)C(=C)C
COc1ccc(OC)c(N=Nc2c(O)ccc3ccccc23)c1
CCN(CC)C(=O)N(CC)CC
O=C(Nc1ccc2c(O)c(N=Nc3ccc(N=Nc4ccc(S(=O)(=O)O)cc4)cc3)c(S(=O)(=O)O)cc2c1)c1ccccc1
CN(c1nccc(=O)[nH]1)C1CCN(c2nc3ccccc3n2Cc2ccc(F)cc2)CC1
CS(=O)(=O)OCCCCOS(C)(=O)=O
O=C1OC[C@H](Cc2cccc(O)c2)[C@H]1Cc1cccc(O)c1
IC(I)I
C=C(C)C(=O)OCC(CC)(COC(=O)C(=C)C)COC(=O)C(=C)C
CC(CN=Cc1ccccc1O)N=Cc1ccccc1O (stereo not given)
O=C1c2ccccc2C(=O)c2c(O)ccc(O)c21
CC(C=O)Cc1ccc(C(C)(C)C)cc1 (stereo not given)

AC50, active:
Oc1c(Cl)cc(Cl)c(Cl)c1Cc1c(O)c(Cl)cc(Cl)c1Cl 5.19 µM
CCCCN(CCCC)C(=O)N(CCCC)CCCC 11.2 µM
c1ccc(CCc2ccccc2)cc1 30 µM
CC(C)(C)CC(C)(C)c1ccc(OCCOCC[N+](C)(C)Cc2ccccc2)cc1 3.28 µM
CCCCCCCCCCCCCCCC(=O)OC/C=C(C)/C=C/C=C(C)/C=C/C1=C(C)CCCC1(C)C 20 µM
O=C1OC2(c3ccccc31)c1ccc(O)c(Br)c1Oc1c2ccc(O)c1Br 20 µM
CC(=O)C1(C)CC2=C(CCCC2(C)C)CC1C (stereo not given) 24.5 µM
Clc1cc(Cl)c(-c2c(Cl)c(Cl)cc(Cl)c2Cl)cc1Cl 10 µM
COc1ccc(CCN2CCC(Nc3nc4ccccc4n3Cc3ccc(F)cc3)CC2)cc1 5 µM
CC(=O)Nc1ccc(C(=O)CCl)cc1 5.33 µM
